Laboratory results published in PubChem BioAssay AID1159580 (chemical genetic matrix, 2015).
Screen size: about 5,500 compounds; about 2,000 (36%) were called active. Not shown: some 18% with an inconclusive outcome. Cut-off read from the data, not from the text of the source: active = normalized growth mostly below about 0.91 (no sharp cut-off); inconclusive = no clear call, values can overlap the other calls; inactive = mostly above about 0.92. This is one part of the list.

Experiment: chemical genetic growth profiling, strain panel (AID 1159580);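 note: tested at 20 µM; growth read once vehicle control cultures reached saturation at 30 °C; 1 = growth at the plate median or of vehicle wells; lower values mean less growth of the strain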
Settings: S. cerevisiae deletion strains, growth OD

Measured: normalized growth

Cc1ccc2nc(-c3ccc4c(c3)OCCO4)cn2c1
inactive: locus YAR019C, strain CDC15, stronger effect = lower value 0.981 | locus YBL105C, strain PKC1, stronger effect = lower value 0.98 | locus YBR135W, strain CKS1, stronger effect = lower value 0.984 | locus YBR136W, strain MEC1, stronger effect = lower value 0.983 | locus YBR160W, strain CDC28, stronger effect = lower value 0.978 | locus YDL017W, strain CDC7, stronger effect = lower value 0.985 | locus YDL028C, strain MPS1, stronger effect = lower value 0.984 | locus YDL101C, strain DUN1, stronger effect = lower value 0.988 | locus YDL108W, strain KIN28, stronger effect = lower value 0.982 | locus YDL132W, strain cdc53, stronger effect = lower value 0.982 | locus YDL214C, strain PRR2, stronger effect = lower value 0.958 | locus YDR052C, strain DBF4, stronger effect = lower value 0.988 | locus YDR054C, strain cdc34, stronger effect = lower value 0.97 | locus YDR226W, strain ADK1, stronger effect = lower value 0.99 | locus YDR477W, strain SNF1, stronger effect = lower value 0.967 | locus YER123W, strain YCK3, stronger effect = lower value 0.941 | locus YER133W, strain GLC7, stronger effect = lower value 0.966 | locus YFL009W, strain cdc4, stronger effect = lower value 0.981 | locus YFL029C, strain CAK1, stronger effect = lower value 0.974 | locus YFR003C, strain YPI1, stronger effect = lower value 0.983 | locus YFR019W, strain FAB1, stronger effect = lower value 0.963 | locus YFR028C, strain CDC14, stronger effect = lower value 0.976 | locus YGR040W, strain KSS1, stronger effect = lower value 0.953 | locus YGR052W, strain FMP48, stronger effect = lower value 1.04 | locus YGR092W, strain DBF2, stronger effect = lower value 0.929 | locus YHR030C, strain SLT2, stronger effect = lower value 0.986 | locus YHR079C, strain IRE1, stronger effect = lower value 0.966 | locus YHR082C, strain KSP1, stronger effect = lower value 1.01 | locus YHR205W, strain SCH9, stronger effect = lower value 0.956 | locus YIL147C, strain SLN1, stronger effect = lower value 0.983 | locus YJL095W, strain BCK1, stronger effect = lower value 0.984 | locus YJL128C, strain PBS2, stronger effect = lower value 0.969 | locus YJL157C, strain FAR1, stronger effect = lower value 0.944 | locus YJR016C, strain ILV3, stronger effect = lower value 0.983 | locus YJR066W, strain TOR1 (second series), stronger effect = lower value 0.911 | locus YJR066W, strain TOR1, stronger effect = lower value 1 | locus YKL048C, strain ELM1, stronger effect = lower value 0.959 | locus YKL067W, strain YNK1, stronger effect = lower value 0.967 | locus YKL101W, strain HSL1, stronger effect = lower value 0.951 | locus YKL193C, strain SDS22, stronger effect = lower value 0.983 | locus YKL203C, strain TOR2, stronger effect = lower value 1.01 | locus YLR113W, strain HOG1, stronger effect = lower value 0.899 | locus YLR133W, strain CKI1, stronger effect = lower value 0.956 | locus YLR403W, strain SFP1, stronger effect = lower value 0.947 | locus YML070W, strain DAK1, stronger effect = lower value 0.938 | locus YMR001C, strain CDC5, stronger effect = lower value 0.987 | locus YMR205C, strain PFK2 (second series), stronger effect = lower value 0.97 | locus YMR277W, strain FCP1, stronger effect = lower value 0.982 | locus YNL006W, strain LST8, stronger effect = lower value 0.989 | locus YNL020C, strain ARK1, stronger effect = lower value 0.961 | locus YNL161W, strain CBK1, stronger effect = lower value 0.974 | locus YNL183C, strain NPR1, stronger effect = lower value 0.996 | locus YNL207W, strain RIO2, stronger effect = lower value 0.978 | locus YNL222W, strain SSU72, stronger effect = lower value 0.979 | locus YNL307C, strain MCK1 (second series), stronger effect = lower value 0.94 | locus YOL078W, strain AVO1, stronger effect = lower value 0.98 | locus YOL136C, strain PFK27, stronger effect = lower value 0.929 | locus YOR061W, strain CKA2, stronger effect = lower value 0.966 | locus YOR119C, strain RIO1, stronger effect = lower value 0.997 | locus YOR231W, strain MKK1, stronger effect = lower value 0.932 | locus YOR329C, strain SCD5, stronger effect = lower value 0.985 | locus YPL031C, strain PHO85, stronger effect = lower value 0.958 | locus YPL153C, strain RAD53, stronger effect = lower value 0.947 | locus YPL204W, strain HRR25, stronger effect = lower value 0.935 | locus YPL209C, strain IPL1, stronger effect = lower value 0.978 | locus YPL256C, strain CLN2, stronger effect = lower value 0.923 | locus YPR025C, strain CCL1, stronger effect = lower value 0.981 | locus YPR106W, strain ISR1, stronger effect = lower value 0.973 | locus YPR111W, strain DBF20, stronger effect = lower value 0.965 | strain NNK1, stronger effect = lower value 0.975 | strain TSCII, stronger effect = lower value 0.986
